Source: PubChem BioAssay (Tox21)
“And” between values parts separate entries of the source, which are not always exact repeats. Equal values may be shown once. Records with an inconclusive call do not appear. A call without a number means that no potency is given here. Some structures have more than one record in an assay (separate samples or runs), and their calls can disagree. The source made the active and inactive calls. Calls follow the shape of the dose curve; as a rule, active = well fitted cell-killing curve with a large enough effect in the repeat runs; inconclusive = weak or mixed curves, or effect the other way; inactive = no such curve, though single readings can be large or run the other way.

test: qHTS assay to identify small molecule antagonists of the sonic hedgehog signaling (Shh) pathway - cell viability counter screen (AID 1259367); details: NIH/3T3 Gli1-Luc viability, CellTiter-Fluor, 24 h; series mostly up to 92.4 µM; viability change, negative = cytotoxic: at the top concentration; also: nearly all actives have a fitted effect of over 55% in size
Description: National Center for Advancing Translational Sciences [NCATS]
NIH Chemical Genomics Center [NCGC]
U.S. Environmental Protection Agency [EPA]
National Institutes of Environmental Health Sciences [NIEHS]
National Toxicology Program [NTP]
U.S. Food and Drug Administration [FDA]
The sonic hedgehog (Shh) pathway is essential for normal embryonic development. Dysregulation of the Shh pathway can cause severe developmental defects in organs. Therefore chemicals that interfere with the pathway are potential developmental toxicants. A cell line designated 3T3Gli1-Luc (DMB/OARSA/CFSAN/FDA, Laurel, MD), a NIH/3T3 derived clone containing stably integrated Gli1-Luc reporter is used to detect chemical interference of the Shh pathway, by changes in the expression of the firefly Luc gene under the control of the Gli1 transcriptional response element. This cell line was used to screen Tox21 libraries for identifying and prioritizing the potential developmental toxicants that interfere Shh pathway. Conditioned medium-stimulated mode was used to screen for chemicals inhibiting Shh signaling. The cytotoxicity of the compounds was tested in parallel by measuring the cell viability using CellTiter-Fluor assay system (Promega, Madison, WI) in the same wells.
Tox21 Assay Protocol Summary:
3T3 Gli1-Luc cells were dispensed at 2,000 per well in 5uL of culture medium into white solid bottom 1536-well plates (Greiner Bio-One, Monroe, NC) using a Multidrop Combi (Thermo Scientific, Waltham, MA) dispenser. The assay plates were incubated at 37 C and 5% CO2 for 4hr, and then 23nL of compounds dissolved in DMSO and positive control were transferred using a Pintool station (Wako, San Diego, CA). The compound transfer was followed by the addition of 1ul conditioned medium or assay buffer using two separate tips of Flying Reagent Dispenser (FRD, Aurora Discovery, San Diego, CA). The assay plates were incubated at 37C and 5% CO2 for 24hr. For viability read, after 23hr of compound treatment, 1uL of CellTiter-Fluor reagent (Promega Corporation, Madison, WI) was added to each well of the assay plates using Flying Reagent Dispenser (FRD, Aurora Discovery, San Diego, CA) and incubated the assay plates at 37C for 1hr. The fluorescence signal was quantified using a ViewLux plate reader (Perkin Elmer, Shelton, CT).
Potency is read from the fitted curve at half-maximal effect.

SMILES | Potency | viability change, negative = cytotoxic
CCC(C)CO (stereo not given) | inactive | –
Cc1ncc[nH]1 | inactive | –
CCC(C)OC(=O)c1ccc(O)cc1 (stereo not given) | inactive | –
CCC(C)(O)CCCC(C)C (stereo not given) | inactive | –
Nc1ccc(S(=O)(=O)Nc2cnc3ccccc3n2)cc1 | inactive | –
CC(C)(C)NC(=O)[C@H]1CC[C@H]2[C@@H]3CC[C@H]4NC(=O)C=C[C@]4(C)[C@H]3CC[C@]12C | inactive | –
S=C(NC1CCCCC1)NC1CCCCC1 | inactive and 30.6 µM (active) | –
COC(C)COC(C)COC(C)CO (stereo not given) | inactive | –
Nc1ccc(Nc2ccccc2)cc1 | 48.6 µM (active) | –
Cc1ccc2c(n1)Oc1ccc(C(C)C(=O)OCC(=O)N(C)C)cc1C2 (stereo not given) | inactive | –
CC(C)OC(=O)C(C)(C)Oc1ccc(C(=O)c2ccc(Cl)cc2)cc1 | – | 4% [at 42.5 µM] (inactive)
COc1ccc(C(=O)CC(=O)c2ccc(C(C)(C)C)cc2)cc1 | inactive | –
Brc1cc(Oc2cc(Br)c(Br)c(Br)c2Br)c(Br)c(Br)c1Br | – | -0.754% [at 42.5 µM] (inactive)
CCCCCCCCCC(=O)OC | inactive | –
CCOCCOCCO | inactive | –
CCCCC/C=C/C=C/C=O | inactive | –
O=C1OC2(c3cc(Br)c(O)c(Br)c3Oc3c2cc(Br)c(O)c3Br)c2c(Cl)c(Cl)c(Cl)c(Cl)c21 | 3.86 µM (active) and 14.8 µM (active) | –
Cc1cccc([N+](=O)[O-])c1C | inactive | –
C[Si](C)(C)O[Si](C)(C)C | inactive | –
O=C(Nc1ccc([N+](=O)[O-])cc1Cl)c1cc(Cl)ccc1O | 30.6 µM (active) | -21.1% [at 19 µM] (inactive)

SMILES | Potency | viability change, negative = cytotoxic
COC(=O)CCC(=O)OC | inactive | –
C=CC(C)(CCC=C(C)C)OC(C)=O (stereo not given) | inactive | –
Cn1cnc([N+](=O)[O-])c1Sc1ncnc2nc[nH]c12 | 19.2 µM (active) | –
CC(=O)c1ccccn1 | inactive | –
CCCCC(CC)COP(=O)(OCC(CC)CCCC)OCC(CC)CCCC (stereo not given) | inactive | –
CCCCNS(=O)(=O)c1ccccc1 | inactive | –
CN(C)c1nc(N(C)C)nc(N(C)C)n1 | inactive | –
O=C(c1ccccc1)c1ccc(O)cc1O | 55.5 µM (active) and inactive | –
CN(C)CCN(Cc1cccs1)c1ccccn1 | inactive | –
Cc1ccc(C(=O)c2cc(O)c(O)c([N+](=O)[O-])c2)cc1 | 54.5 µM (active) and inactive | –
O=C(Nc1ccc(Cl)cc1)Nc1ccc(Cl)c(Cl)c1 | inactive | –
COc1cccc2c1C(=O)c1c(O)c3c(c(O)c1C2=O)C[C@@](O)(C(=O)CO)C[C@@H]3O[C@H]1C[C@H](N)[C@H](O)[C@H](C)O1 | 967 nM (active) and 6.68 µM (active) | –
CCCc1c(OCCCCc2nn[nH]n2)ccc(C(C)=O)c1O | inactive | –
c1cc(-c2ccncc2)ccn1 | inactive | –
O=[N+]([O-])c1ccc2c(c1)Cc1ccccc1-2 | inactive | –
CCC(C)c1ccccc1O (stereo not given) | inactive | –
COC(=O)c1ccccc1 | inactive | –
CN1C(C(=O)Nc2ccccn2)=C(O)c2ccccc2S1(=O)=O | inactive | –
CC(=O)Oc1ccccc1C(=O)Nc1ncc([N+](=O)[O-])s1 | 24.8 µM (active) and 26.6 µM (active) | –
